Laboratory results taken from PubChem BioAssay AID1851 (National Center for Advancing Translational Sciences (NCATS), 2009).
Screen size: about 16,000 compounds; about 2,600 (16%) were called active. Roughly 20% stayed inconclusive and do not appear here. The list is a sample of the results. A number with no mark means an inactive call. The call rests on the fitted dose curve; in most records, active means well fitted curve in the direction sought with a large enough effect; inconclusive means small, poorly fitted or top-dose-only effect, or effect the other way; inactive means no such curve, though single readings can be large or run the other way.

Biological target: Cytochrome P450 2D6 (Homo sapiens) (UniProt P10635)
Assay: Cytochrome panel assay with activity outcomes
Conditions: recombinant CYP, pro-luciferin dealkylation, luminescence, p450-cyp2d6; series mostly up to 57.1 µM
On the % scale 0 is the no-effect control and ±100 the full control effect.

Cytochrome P450 2D6 (Homo sapiens), sequence (P10635 whole entry, looked up): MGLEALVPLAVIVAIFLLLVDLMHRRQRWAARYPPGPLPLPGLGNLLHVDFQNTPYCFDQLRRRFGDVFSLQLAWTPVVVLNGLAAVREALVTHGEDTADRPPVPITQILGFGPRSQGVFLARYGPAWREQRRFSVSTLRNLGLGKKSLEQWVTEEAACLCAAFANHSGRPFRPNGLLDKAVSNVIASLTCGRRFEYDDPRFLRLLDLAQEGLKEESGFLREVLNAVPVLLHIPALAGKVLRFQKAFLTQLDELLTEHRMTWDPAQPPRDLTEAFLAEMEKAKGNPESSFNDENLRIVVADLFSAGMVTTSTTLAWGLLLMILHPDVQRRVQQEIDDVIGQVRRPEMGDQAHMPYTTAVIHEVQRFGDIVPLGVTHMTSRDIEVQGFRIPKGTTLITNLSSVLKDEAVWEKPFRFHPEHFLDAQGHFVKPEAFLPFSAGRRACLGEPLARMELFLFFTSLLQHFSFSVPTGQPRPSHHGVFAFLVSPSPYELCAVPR

Compound | AC50 | activity, negative = inhibition
CCOC(=O)N1CCN(C(=O)CCn2nc(-c3ccccc3)ccc2=O)CC1 | inactive | –
COC(=O)[C@@]1(Cc2ccc(F)cc2)[C@H]2c3cc(C(=O)N4CCCC4)n(CCc4ccc(OC)c(Br)c4)c3C[C@H]2CN1C(=O)c1ccccc1 | inactive | –
O=C(O)c1nnsc1-c1ccc(-c2snnc2C(=O)O)cc1 | – | -3.33% [at 11.4 µM]
COc1ccc2nccc(SCC(=O)O)c2c1 | – | -10.3% [at 11.4 µM]
CCC(=O)N[C@@H]1CCc2cccc(OC)c2C1 | inactive | –
O=C(CSc1nnnn1-c1ccccc1)NCc1cccs1 | 2.51 µM (active) | –
O=S1(=O)C=C(N2CCOCC2)c2ccccc21 | inactive | –
CC(=O)[C@H]([C@@H](c1ccccc1)N1CCOCC1)N1CCOCC1 | – | -3.05% [at 11.4 µM]
CC(C)=NO[C@@H](C)c1cc(-c2c(C)cc(C)cc2C)no1 | – | -6.21% [at 11.4 µM]
COc1ccc(C[C@@H]2c3cc(OC)c(OC)cc3CC[N@+]2(C)CCC(=O)OCCCCCOC(=O)CC[N@@+]2(C)CCc3cc(OC)c(OC)cc3[C@H]2Cc2ccc(OC)c(OC)c2)cc1OC | inactive | –
O=C(c1ccncc1)N1CCC2(CC1)CN(c1ccccc1)C2 | 7.94 µM (active) | –
C=CC1=C(C)C2=Cc3c(C=C)c(C)c4[n]3[Sn+2][n]3c(c(C)c(CCC(=O)O)c3=CC3=NC(=C4)C(C)=C3CCC(=O)O)=CC1=N2 | 1.26 µM (active) | –
CC(C)c1ccc(/C(C(=O)O)=C(\O)C(=O)O)cc1 | – | 0.432% [at 11.4 µM]
O=C(c1coc2ccccc2c1=O)N1CCN(c2cccc(C(F)(F)F)c2)CC1 | inactive | –
O=C(NCC1CCCO1)c1ccc2c(=O)n(Cc3ccco3)c(SCC(=O)N3CCCC3)nc2c1 (stereo unspecified) | inactive | –
CC(=O)Nc1ccc(S(=O)(=O)NC(CC(=O)NCCCN2CCOCC2)C(C)C)cc1 (stereo unspecified) | inactive | –
COc1cccc(CNC(=O)CCNC(=O)Cn2ccc3ccccc3c2=O)c1 | inactive | –
CCn1c2ccccc2c2cc(NC(=O)CSc3nnc(-c4ccc(OC)c(OC)c4)n3N)ccc21 | 14.1 µM (active) | –
Cc1cc(C)n(-c2nc(NC(C)(C)C)nc(NC(C)(C)C)n2)n1 | inactive | –
O=C(Nc1ccccc1)N1CCC2(CC1)CCN(C(=O)c1csnn1)CC2 | inactive | –
Cc1ccsc1/C=N/Nc1nc(Cl)c(Cl)cc1Cl | inactive | –
O=[N+]([O-])c1nccn1C[C@H](O)CN1CCCCC1 | – | 9.02% [at 11.4 µM]
Cc1ccc(C(=O)Nc2ccc(Cc3ccncc3)cc2)cc1[N+](=O)[O-] | 1.41 µM (active) | –
Cc1cc(C)nc(NS(=O)(=O)c2ccc(N)cc2)n1 | – | -0.0096% [at 25.6 µM]

Compound | AC50 | activity, negative = inhibition
FC(F)(F)c1ccccc1-c1nc(NCc2cccnc2)c2ccccc2n1 | 15.8 µM (active) | –
C/C(=N\NC(=O)C1CC1c1ccccc1)c1cccs1 (stereo unspecified) | inactive | –
O=C(O)/C=C\C(=O)Nc1cccc2c1-c1ccccc1C2=O | – | 10.1% [at 11.4 µM]
Cc1cccc([C@@H]2CN(C)CCc3c2cc(O)c(O)c3Cl)c1 | inactive | –
CCOC(=O)c1sc(NC(=O)CSc2nc(C)cc(C)n2)c(C#N)c1C | inactive | –
CN(C)c1ccc(-c2ccc3ncnc(-n4ccnc4)c3c2)cc1 | 20 µM (active) | –
c1ccc(CCN2CCN=C2Cc2ccccc2)cc1 | 0.126 µM (active) | –
O=C1C(=O)c2ccccc2C(O)=C1C1CCC(c2ccc(Cl)cc2)CC1 (stereo unspecified) | inactive | –
COc1ccc(CNc2ncnc3ccc(-c4c(C)noc4C)cc23)c(OC)c1 | 15.8 µM (active) | –
C/C(=N/O)c1ccc2cc(Br)c3ccccc3c2c1 | 0.0251 µM (active) | –
CN(C)Cc1ccccc1-c1cc(N(C)Cc2ccco2)ncn1 | 7.94 µM (active) | –
CS(=O)(=O)Nc1cccc(-c2ccc3ncnc(NC4CC4)c3c2)c1 | inactive | –
O=C(O)[C@H]1CCCNC1 | inactive | –
CN(CCc1ccc(Cl)c(Cl)c1)CCN1CCCCCC1 | 0.126 µM (active) | –
Oc1ccccc1-c1nnc(-c2ccc(C(F)(F)F)cc2)o1 | inactive | –
COC(=O)N1CCC2(CCCN(Cc3ccc(C#N)cc3)C2)CC1 | 0.316 µM (active) | –
Cc1ccccc1NC1=NC(=S)N(c2ccccc2)C12CCOC(C)(C)C2 (stereo unspecified) | inactive | –
CN(C)CCn1c(CO)nc2c1c(=O)n(C)c(=O)n2C | – | -1.53% [at 11.4 µM]
CCCCCCc1nc2ccccc2c(=O)n1NC(=O)c1c(O)c2c(n(CC(C)C)c1=O)CCCC2 | inactive | –
CC(C)CN1CCCC2(CCN(C(=O)c3cnccn3)CC2)C1 | inactive | –
CC(=O)c1c(N2CCC(C(N)=O)CC2)nc(=S)n(-c2ccccc2)c1C | inactive | –
COC(=O)[C@@]1(Cc2ccccc2)[C@@H]2C(=CC(=O)[C@H]2CC(=O)C(=O)N(C)C)CN1C(=O)c1ccccc1 | inactive | –
CCCCCCCC/C=C\CCCCCCCC(=O)NCCc1ccc(O)c(O)c1 | inactive | –
CCOC(=O)Oc1c(OC)cc(C(=O)O[C@H]2C[C@H]3CN4CCc5c([nH]c6cc(OC)ccc56)[C@@H]4C[C@H]3[C@@H](C(=O)OC)[C@@H]2OC)cc1OC | inactive | –

Compound | AC50 | activity, negative = inhibition
O=C(c1cccc(F)c1)N1CCC2(CCN(Cc3cc(C(F)(F)F)cc(C(F)(F)F)c3)CC2)CC1 | inactive | –
CCC(=S)/C=C1\Sc2ccccc2N1CCCS(=O)(=O)O | inactive | –
O=C1CC(c2ccccc2)Cc2nc(N3CCc4ccccc4C3)ncc21 (stereo unspecified) | inactive | –
CCCOc1ccc(C(=O)NC(=S)Nc2nc3ccc(C)cc3s2)cc1 | inactive | –
Cc1ccc(N=C/C(C(=O)C(F)(F)F)=C(\O)c2cccs2)cc1 | inactive | –
CC[N+](C)(CC)CCOC(=O)C1c2ccccc2Oc2ccccc21 | 3.98 µM (active) | –
COc1ccc(-c2cc(C(F)(F)F)n3nc(C(=O)N4CCCCC4)cc3n2)cc1 | inactive | –
COCCNC(=O)c1cc(-c2cccc(OC)c2)on1 | inactive | –
N#Cc1cccc(-c2ccc3ncnc(NC4CCNCC4)c3c2)c1 | inactive | –
CCOc1ccccc1Nc1ccc(N)cc1S(=O)(=O)O | – | 0.246% [at 11.4 µM]
NCCSc1nc(-c2ccccc2)c(-c2ccccc2)o1 | – | 5.57% [at 11.4 µM]
Cc1nc(SCC(=O)c2ccc(Cl)s2)c2oc3ccccc3c2n1 | inactive | –
C=CCOc1ccc(CNC(C)(C)CO)cc1OC | 1.41 µM (active) | –
O=C(Oc1ccccc1)N1CCC2(CC1)CCN(c1cccc(-c3ccccc3)c1)CC2 | inactive | –
CCCc1cc(=O)[nH]c(=S)[nH]1 | inactive | –
CCCCCCCCCCCCCCCC[N+](C)(C)CCN(Cc1ccc(OC)cc1)c1ncccn1 | 12.6 µM (active) | –
Cc1cc(-c2c(C)[nH]n(-c3ccccc3)c2=O)n(-c2ccccc2)n1 | inactive | –
O=[N+]([O-])c1ccc(/C=N/Nc2cc(Cl)nc(-c3ccccc3)n2)cc1 | inactive | –
CO[C@H]1COC(=O)C/C=C\[C@@H](C)COC(=O)[C@@H](OCc2ccccc2)/C=C\[C@@H]1C | – | 1.83% [at 11.4 µM]
Cc1cc(=O)c2cc(Cl)ccc2[nH]1 | inactive | –
CSc1nsc(SCc2ccc(Cl)cc2)n1 | inactive | –
Cc1cc(N2CCN(c3nc4ccccc4s3)CC2)n2ncnc2n1 | inactive | –
COc1ccc(CO/N=C/c2c(C)[nH]c(=O)[nH]c2=O)cc1 | inactive | –
CN[C@@H](c1ccncc1)[C@@H](NC)c1ccncc1 | – | -10.1% [at 11.4 µM]

Compound | AC50 | activity, negative = inhibition
CN1CCN(C2=Cc3ccccc3Oc3ccc(Cl)cc32)CC1 | 0.0398 µM (active) | –
CCN(CC)S(=O)(=O)c1ccc(OC)c(NC(=O)CSc2ccccc2)c1 | inactive | –
CC1(C)SC(=S)N(Cc2ccc3c(c2)OCO3)C1N(O)C(=O)NC1CCCCC1 (stereo unspecified) | 2.24 µM (active) | –
Cc1cn2c(-c3ccncc3)nnc2s1 | inactive | –
COc1cccc(-c2cc(NCc3ccc(OC)cc3OC)ncn2)c1 | 12.6 µM (active) | –
CN(CC(=O)O)Cc1c(O)c(Cl)cc(Cl)c1Cl | – | 8.14% [at 11.4 µM]
Cc1nc2c(C#N)c(C)[nH]n2c(=O)c1Cc1ccccc1 | inactive | –
O=C(CSc1nc2ccccc2c2ccccc12)c1ccccc1 | – | 15.3% [at 11.4 µM]
Cc1cc(C)cc(N(C(=O)Cc2cccs2)C(C(=O)NC2CCCCC2)c2ccccn2)c1 (stereo unspecified) | inactive | –
Cn1c(=O)c2[nH]c(-c3ccccc3)nc2n(C)c1=O | inactive | –
COc1cccc(-c2ccc3ncnc(Nc4ccccc4)c3c2)c1 | inactive | –
CCOC(=O)c1c(C)nc2c(c1-c1ccccc1)C(=O)CCC2 | inactive | –
Cc1nc2cncnc2n(C2CC2)c1=O | inactive | –
Cc1cc(NC(=O)CSc2nc3ccccc3c(=O)n2CCCC(=O)NCc2ccco2)n[nH]1 | 15.8 µM (active) | –
O=C(Nc1ccc(Cl)cc1Cl)c1cccc(N2C(=O)C=CC2=O)c1 | inactive | –
CN(C)CCCN=c1c2ccccc2n(C)c2[nH]c(=O)n(C)c(=O)c12 | – | 13.4% [at 11.4 µM]
COC(=O)c1ccc2ccn(CC(=O)NC3CCCCC3)c2c1 | inactive | –
c1ccc2cc(C3=NCCN3)ncc2c1 | inactive | –
CC(C)=C1C(=O)NN(c2ccc(F)c(Cl)c2)C1=O | inactive | –
O=C(O)c1ccc(C(=O)c2ccccc2C(=O)O)cc1C(=O)O | – | 8.1% [at 11.4 µM]
COCCn1c(=O)c(-c2cn(C)c3ccccc23)nc2cnc(N3CCNCC3)nc21 | inactive | –
CCCC1S/C(=N/N=C/c2ccc(OC)cc2)N(Cc2ccc(OC)cc2)C1=O (stereo unspecified) | inactive | –
CC(=O)/C(=N\N=C(N)N)c1ccccc1 | – | -4.42% [at 11.4 µM]
CCNC(=S)N1CCC(NC(=O)C2CCCCC2)CC1 | inactive | –
